Experimental findings from PubChem BioAssay (NCATS) are described below.

Assay [1] is described as follows: Cell Viability - N2a (AID 540).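 Note: plate controls were DMSO alone for no effect and tamoxifen control for full effect; nearly all actives have a fitted effect of over 45% in size.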 As to conditions: N2a mouse neuroblastoma cell viability; activity change, negative = cytotoxicity: at 92.2 µM (top of the series). The procedure, abridged: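 CellTiter-Glo ATP luminescence, read 20 min after reagent at room temperature, reported viability following 40 h compound treatment at 37 °C. N2a mouse neuroblastoma cells seeded 1500/well; Hill equation gave AC50.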

Assay [2] in a line: Cell Viability - SH-SY5Y (AID 544).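 Note: cells exposed to compound for 40 hours; 0% = DMSO alone and -100% = 100 µM tamoxifen; nearly all actives have a fitted effect of over 55% in size.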 Particulars: SH-SY5Y neuroblastoma cell viability; viability change, negative = cytotoxic: at 92.2 µM (top of the series). The method, boiled down:
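Cytotoxicity measured via ATP-dependent luciferase luminescence (CellTiter-Glo) following 40 h, 37 °C exposure of 1500 SH-SY5Y cells per well. Concentration-response data were fitted with the standard Hill equation to give AC50.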

Assay [3] can be described thus: Cell Viability - Renal Proximal Tubule (AID 545).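 Note: cells exposed to compound for 40 hours; 0% = DMSO only and -100% = 100 µM tamoxifen; nearly all actives have a fitted effect of over 40% in size.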 The procedure, abridged: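 Viability taken as intracellular ATP (CellTiter-Glo luminescence) after 40 hr, 37 °C compound treatment of primary proximal tubule cells from rat kidney, 1000 cells/well; Hill-equation fits of qHTS concentration-response data gave AC50.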
Assay [4] addresses Cytochrome P450 3A4 (Homo sapiens) (UniProt P08684). The assay can be described thus: qHTS Assay for Inhibitors and Substrates of Cytochrome P450 3A4 (AID 884). Note: % is set by controls: 0 for no effect and ±100 for the full control effect; nearly all actives have a fitted effect of over 50% in size. The method, boiled down: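 Luminescent readout of luciferin produced by CYP3A4 (20 nM) dealkylation of Luciferin-PPXE, 25 uM (its KM). NADPH-driven reaction ran 60 min at RT after 10 min compound preincubation; data scaled to 57 uM ketoconazole as 100% inhibition.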
(Quantitative high-throughput screening tests each substance at several concentrations.)

Assay [5] is described as follows: Cell Viability - LYMP2-001 (AID 921).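 Note: 0% = DMSO only and full inhibition = tetraoctylammonium bromide control wells; nearly all actives have a fitted effect of over 70% in size.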 The procedure, abridged: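 Cellular ATP loss read by luciferase luminescence after 24 h compound exposure at 37 C in complete medium. LYMP2-001 lymphoblastoid cells, 2500/well; qHTS concentration-response data fitted with Hill equation for AC50.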
Assay [6] in a line: Cell Viability - LYMP2-003 (AID 965).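 Note: cells exposed to compounds for 24 h before reading; 0% = DMSO only and full effect = 92 µM tetraoctylammonium bromide; nearly all actives have a fitted effect of over 50% in size.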 The procedure, abridged:
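CellTiter-Glo luminescence quantified ATP loss after 24 h compound treatment of LYMP2-003 lymphoblastoid cells at 37 C. Titration series were fitted with the standard Hill equation to give AC50.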

Assay [7] is described as follows: Cell Viability - LYMP2-015 (AID 971).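 Note: 0% = DMSO only and full effect = 92 µM tetraoctylammonium bromide; nearly all actives have a fitted effect of over 55% in size.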 The procedure, abridged:
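Cytotoxicity readout: decrease in intracellular ATP (CellTiter-Glo luminescence) in 2500 LYMP2-015 lymphoblastoid cells/well after 24 h compound exposure at 37 C. Concentration-response data fitted with the standard Hill equation to give AC50.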

Assay [8] is described as follows: Cell Viability - LYMP2-019 (AID 973).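 Note: 0% = DMSO alone and full effect = 92 µM tetraoctylammonium bromide; nearly all actives have a fitted effect of over 55% in size.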 The method, boiled down:
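AC50 values come from Hill-equation fits of luminescent intracellular ATP (CellTiter-Glo, 30 min, room temperature) following 24 h compound exposure at 37 C. Cells: LYMP2-019 lymphoblastoid line, 2500 per well, in complete culture medium.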

The nature of assay [9]: Cell Viability - LYMP2-002 (AID 977).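 Note: plate controls were DMSO only for no effect and 92 µM tetraoctylammonium bromide for full effect.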 The method, boiled down: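 Human lymphoblastoid cells (2500/well) in complete medium were preincubated 5 hr at 37 C, then exposed to compounds for 24 hr at 37 C. Intracellular ATP was read by CellTiter-Glo luminescence; AC50 came from Hill-equation concentration-response fits.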
Assay [10] in a line: Cell Viability - LYMP2-008 (AID 980). Note: % is set by controls: 0 for no effect and ±100 for the full control effect; nearly all actives have a fitted effect of over 60% in size. The procedure, abridged:
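Cytotoxicity determined from ATP-dependent luciferase luminescence (CellTiter-Glo) following 24 h compound exposure of human lymphoblastoid LYMP2-008 cells at 37 C. Concentration-response data fitted to the Hill equation to give AC50.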

A short description of assay [11]: Cell Viability - LYMP2-010 (AID 981). Note: % is set by controls: 0 for no effect and ±100 for the full control effect; nearly all actives have a fitted effect of over 55% in size. The procedure, abridged:
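CellTiter-Glo ATP luminescence measured cytotoxicity after 24 h compound exposure at 37 C. LYMP2-010 cells were seeded at 2500/well, with tetraoctylammonium bromide as control; concentration-response curves gave AC50 values by the Hill equation.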

Assay [12] is described as follows: Cell Viability - LYMP2-012 (AID 982).
Assay [13] is described as follows: Cell Viability - LYMP2-020 (AID 986). The method, boiled down:
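Cytotoxicity in qHTS format: luminescent ATP readout from CellTiter-Glo after 24 h compound exposure at 37 C in complete medium. LYMP2-020 lymphoblastoid cells were seeded at 2500/well; concentration-response data fitted to the Hill equation for AC50.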

Assay [14] can be described thus: Cell Viability - LYMP2-022 (AID 987). The procedure, abridged: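 Cytotoxicity read as decreased cellular ATP (CellTiter-Glo luminescence, 30 min room temperature) after 24 hours compound exposure of 2500 lymphoblastoid LYMP2-022 cells/well at 37 C. Concentration-response data fitted with standard Hill equation for AC50.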
Assay [15] in a line: Cell Viability - LYMP1-002 - Assay at 40 hr (AID 994).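 Note: 0% = DMSO only and full inhibition = 92 µM tetraoctylammonium bromide; nearly all actives have a fitted effect of over 60% in size.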 The procedure, abridged:
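Cytotoxicity was read as loss of cellular ATP (CellTiter-Glo luminescence) after 40 hr compound exposure at 37 C of 2500 LYMP1-002 lymphoblastoid cells per well. Concentration-response data were fitted with the standard Hill equation to give AC50.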

A short description of assay [16]: qHTS assay for small molecule agonists of retinoid X receptor alpha signaling (AID 588544). As to conditions: HEK293T RXRa-UAS-bla, beta-lactamase reporter, 18 h; 530 nm emission.
The nature of assay [17]: qHTS assay for small molecule antagonists of retinoid X receptor alpha signaling (AID 588546; active = well fitted inhibition curve with a large enough effect in the signal ratio, with a control signal flat, not every such curve was filed as active; the % refers to the signal ratio;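 note: cells stimulated with 9-cis-retinoic acid as agonist; % is set by controls: 0 for no effect and ±100 for the full control effect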). Particulars: HEK293T RXRa-UAS-bla, beta-lactamase ratio, antagonist mode; measured here: W530 green channel, cytotoxicity proxy. The procedure, abridged:
(§1)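 Beta-lactamase reporter inhibition, read as CCF4 fluorescence ratio (ex 405, em 460/530 nm) after 2 h at RT. HEK293T UAS-bla cells, 2500/well, were stimulated with 9-cis-RA at 500 or 100 nM final alongside test compound for 18 h at 37 C.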

For assay [18], the target named is Retinoic acid receptor RXR-alpha (Homo sapiens) (UniProt P19793). The description is as above. Particulars: HEK293T RXRa-UAS-bla, beta-lactamase ratio, antagonist mode. The procedure, abridged:
as §1

Assay [19] addresses Tumor necrosis factor (Homo sapiens) (UniProt P01375). The assay can be described thus: qHTS assay to identify small molecules that stimulate Tumor Necrosis Factor-alpha (TNF-alpha) secretion (AID 651757; active = well fitted curve in the direction sought with a large enough effect in the signal ratio; the % refers to the signal ratio; note: 0% is about no effect). The procedure, abridged: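 Secreted TNF-alpha quantified by TR-FRET sandwich of two labeled anti-TNF-alpha antibodies, incubated 3 hr at room temperature. Preceded by 17 hr, 37 C compound treatment of THP-1 cells at 3000 cells/well.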

Assay [20] in a line: qHTS assay for small molecule antagonists of the retinoid-related orphan receptor gamma (ROR-gamma) signaling pathway - cell viability counter screen (AID 720652; active = well fitted curve in the direction sought with a large enough effect in the repeat runs; an effect the other way counts as inactive or inconclusive;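 note: compound exposure lasted 16 hr before ATP read; % is set by controls: 0 for no effect and ±100 for the full control effect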). The method, boiled down: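 Cytotoxicity counter screen: intracellular ATP (CellTiter-Glo luminescence) measured in the doxycycline-induced CHO RORE-luciferase reporter line after 16 hr compound exposure at 37 C, 5% CO2.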

Molecules are shown by their SMILES. Values joined by “and” are separate entries in the source; they are usually repeats but may differ in a detail not shown here. Equal entries are not always repeated. Results filed as inconclusive are left out. Active and inactive are the calls of the source. Unless noted, calls come from the whole dose curve; as a rule, active = well fitted curve in the direction sought with a large enough effect; inconclusive = small, poorly fitted or top-dose-only effect, or another doubt; inactive = no such curve, though single readings can be large; an effect the other way counts as inactive or inconclusive.

Tumor necrosis factor (Homo sapiens), sequence (P01375 whole entry, looked up): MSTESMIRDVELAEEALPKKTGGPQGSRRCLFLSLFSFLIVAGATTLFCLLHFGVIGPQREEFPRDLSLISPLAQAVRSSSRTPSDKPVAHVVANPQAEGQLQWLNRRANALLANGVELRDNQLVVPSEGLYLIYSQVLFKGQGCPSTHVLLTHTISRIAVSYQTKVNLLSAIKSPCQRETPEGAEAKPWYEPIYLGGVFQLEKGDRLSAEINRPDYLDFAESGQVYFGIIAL
Retinoic acid receptor RXR-alpha (Homo sapiens), sequence (P19793 whole entry, looked up): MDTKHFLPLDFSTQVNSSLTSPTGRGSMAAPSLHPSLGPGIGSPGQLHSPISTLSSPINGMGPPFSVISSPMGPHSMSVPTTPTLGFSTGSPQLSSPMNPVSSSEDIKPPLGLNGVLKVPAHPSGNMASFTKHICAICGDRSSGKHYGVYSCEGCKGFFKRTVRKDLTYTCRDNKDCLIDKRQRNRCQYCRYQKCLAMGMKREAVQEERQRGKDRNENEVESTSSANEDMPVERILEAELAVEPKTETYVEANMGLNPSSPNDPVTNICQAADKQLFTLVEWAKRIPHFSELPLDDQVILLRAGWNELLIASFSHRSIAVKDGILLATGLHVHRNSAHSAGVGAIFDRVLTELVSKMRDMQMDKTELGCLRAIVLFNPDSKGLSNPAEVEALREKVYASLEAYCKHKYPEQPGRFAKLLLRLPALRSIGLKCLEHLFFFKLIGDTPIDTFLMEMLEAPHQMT
Cytochrome P450 3A4 (Homo sapiens), sequence (P08684 whole entry, looked up): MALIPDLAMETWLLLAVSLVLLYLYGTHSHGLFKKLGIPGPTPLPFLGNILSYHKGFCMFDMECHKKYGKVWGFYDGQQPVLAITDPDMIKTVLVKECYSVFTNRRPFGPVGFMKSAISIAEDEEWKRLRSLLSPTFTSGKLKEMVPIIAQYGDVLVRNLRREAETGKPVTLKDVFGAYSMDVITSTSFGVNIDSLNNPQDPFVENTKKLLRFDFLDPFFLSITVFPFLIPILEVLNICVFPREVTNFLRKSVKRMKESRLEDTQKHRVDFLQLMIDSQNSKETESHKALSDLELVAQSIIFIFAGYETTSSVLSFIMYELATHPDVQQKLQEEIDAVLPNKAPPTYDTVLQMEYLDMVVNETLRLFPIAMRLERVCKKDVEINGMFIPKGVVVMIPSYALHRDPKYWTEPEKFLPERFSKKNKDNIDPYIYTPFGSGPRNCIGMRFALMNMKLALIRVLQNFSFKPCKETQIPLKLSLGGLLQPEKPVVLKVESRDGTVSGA

Consider `O=S(=O)(O)F`, for which the Potency entry in [1], in assay [2], in assay [4], in assay [5], in assay [6] and in assay [7] was “inactive” throughout. In addition, the Potency result in assay [8], in assay [9], in [10], in assay [11], in assay [12] and in [13] was “inactive” throughout. The Potency entry in assay [14], in assay [15] and in assay [20] was “inactive” throughout. Besides, the molecule was called inactive in [3] and in assay [19]. The max response is -13.3% in assay [16], -2.92% in [17] and 39.7% (inactive) in assay [18].

As for `N#CC(O)c1ccccc1` (stereo not given), the Potency result in [1], in assay [2], in assay [4], in assay [5], in [6] and in [7] was “inactive” each time. The Potency result in assay [8], in assay [9], in assay [10], in [11], in assay [12] and in assay [13] was “inactive” in each case. Moreover, the Potency result in assay [14], in assay [15] and in [20] was “inactive” each time. Also, the outcome in assay [3] and in assay [19] was inactive. Further, the figures for the max response in [16], in [17] and in assay [18] were -0.409%, -9.69% and 0.403% (inactive), respectively.

As to `Cc1ccc(N)c(C)c1`, the Potency result in assay [1], in assay [2], in assay [4], in assay [5], in assay [6] and in [7] was “inactive” each time. For the same molecule, the Potency entry in [8], in [9], in [10], in [11], in assay [12] and in assay [13] was “inactive” in each case. For the same molecule, the Potency entry in assay [14], in [15] and in assay [20] was “inactive” in each case. For the same molecule, the result in assay [3] and in [19] was inactive. In addition, the max response in [16] is -7.75%; in assay [17] it was 1.29%; in assay [18], -1.52% (inactive).

In the case of `Cc1cnc[nH]1`, the Potency entry in assay [1], in assay [2], in assay [4], in [5], in assay [6] and in [7] was “inactive” in each case. For the same molecule, the Potency result in assay [8], in [9], in assay [10], in [11], in assay [12] and in [13] was “inactive” in each case. The Potency entry in assay [14] and in [20] was “inactive” each time. For the same molecule, the outcome in assay [3] and in [19] was inactive. For the same molecule, the max response in assay [16] was 2.59%; in assay [17], -10.6%; in [18], 4.17% (inactive).

For the molecule `Oc1cc(Cl)ccc1Cl`, the Potency result in [1], in [2], in [5], in assay [6], in assay [7] and in assay [8] was “inactive” each time. Moreover, the Potency result in assay [9], in assay [10], in [11], in assay [12], in assay [13] and in [14] was “inactive” in each case. The Potency result in [15] and in [20] was “inactive” in each case. Moreover, the molecule was classed as inactive in assay [3] and in [19]. The max response in assay [16] is -10.2% and -8.32%; in assay [17], -4.84% and -5.75%; in assay [18], 8.9% (inactive) and 7.36% (inactive).

As for `c1ccc(NNc2ccccc2)cc1`, the Potency result in assay [1], in assay [2], in assay [4], in assay [5], in [6] and in assay [7] was “inactive” in each case. For the same molecule, the Potency result in assay [8], in assay [9], in [10], in [11], in [12] and in assay [13] was “inactive” throughout. For the same molecule, the Potency entry in assay [14], in assay [15] and in assay [20] was “inactive” in each case. In addition, the result in assay [3] and in assay [19] was inactive. The max response in assay [16] is -6.25% and -9.7%; in assay [17] it was -8.78% and -5.97%; in assay [18] it was 1.29% (inactive) and 6.1% (inactive).

In the case of `O=[N+]([O-])c1ccc(Cl)c(Cl)c1Cl`, the Potency entry in assay [1], in [2], in assay [4], in assay [5], in assay [6] and in assay [7] was “inactive” each time. For the same molecule, the Potency entry in [8], in [9], in [10], in assay [11], in [12] and in [13] was “inactive” throughout. The Potency entry in [14], in assay [15] and in [20] was “inactive” in each case. The call in assay [3] and in assay [19] was inactive. For the same molecule, the values for the max response in assay [16], in assay [17] and in assay [18] were 3.54%, -8.55% and 7.17% (inactive), respectively.

For `CC12CC1(C)C(=O)N(c1cc(Cl)cc(Cl)c1)C2=O` (stereo not given), the Potency entry in assay [1], in [2], in [4], in [5], in assay [6] and in assay [7] was “inactive” throughout. Also, the Potency entry in assay [8], in [9], in assay [10], in assay [13], in [14] and in assay [15] was “inactive” in each case. Moreover, the call in assay [3] and in assay [19] was inactive. Moreover, the max response in [16] is -5.02% and -2.83%; in assay [17], 4.78%; in assay [18], -13.5% (inactive).
